Compound activity from PubChem BioAssay.
Y pestis TopoI: Yersinia pestis topoisomerase I inhibitors, primary screen, biochemical, cleavage product accumulation, plate reader, single point. DNA topoisomerase I (Yersinia pestis CO92). Y. pestis Topo-I cleavage product accumulation. 360,000 tested, 0.064% active. activity, % at 10 µM; in the data active = activity above about 50%, passing the limit was not always enough; inconclusive = no clear call, values can overlap the other calls
Mtb BioA inh: M. tuberculosis BioA enzyme inhibitors, primary screen, biochemical, plate reader, single point, HTS; purified M. tuberculosis BioA enzyme; inhibition, % at 9.99 µM; 360,000 tested, 0.096% active; AID 602481, 2012; in the data active = inhibition above about 40%; inconclusive = no clear call, values can overlap the other calls
TcdB inh: TcdB glycohydrolase inhibitors, primary screen, biochemical, single point, plate reader | inhibition, % at 9.99 µM | TcdB glycohydrolase enzymatic assay | AID 652162, 2013 | 350,000 tested, 0.24% active | Toxin B (Clostridioides difficile), P18177; in the data active = inhibition above about 10%
* hit, by the source's call; i = inactive; ? = inconclusive; / = not tested or not shown; + = active, no number. Most compounds without a hit are left out; they make up all but 0.32% or so of the library.

SMILES | Y pestis TopoI | Mtb BioA inh | TcdB inh
NS(=O)(=O)c1ccc(NC(=S)NCc2ccc3c(c2)OCO3)cc1 | -5 | / | 12*
COc1ccc(-n2nc3c(N4CCC(C(=O)N5CCC(C)CC5)CC4)nnc(C)c3c2C)cc1 | 13 | 21 | 2
COCC(=O)N1CC[C@H]2[C@@H]1c1cc(-c3ccccc3)ccc1N(C)[C@H]2CO | / | / | -2
O=C(NCc1ccncc1)[C@@H]1CCCN1C(=O)[C@H]1CCCN1C(=O)c1cccs1 | / | / | 1
Cc1nc(SCC(=O)N2CCNC2=O)c(C#N)c(C)c1C | 1 | 1 | 13*
Cc1c(COc2ccc3ccccc3c2)nnn1CC(=O)NS(=O)(=O)c1ccccc1C(F)(F)F | 17 | 0 | -5
O=C(N[C@@H]1C=C[C@@H](CC(=O)N2CCc3ccccc3C2)O[C@H]1CO)C1CCOCC1 | / | / | -1
CO[C@H]1CN(C)C(=O)c2ccc(NC(C)=O)cc2OC[C@H](C)N(C(=O)c2ccc(F)cc2)C[C@@H]1C | / | / | -1
CCC(=O)Nc1ccc2c(c1)C(=O)N(C)C[C@H](OC)[C@H](C)CN(C(=O)COC)[C@H](C)CO2 | / | -1 | 0
COc1ccc(NC(=O)N(C)C[C@H]2OCCCC[C@H](C)Oc3ccc(N(C)C)cc3C(=O)N([C@H](C)CO)C[C@@H]2C)cc1 | / | 0 | -19
CCC(=O)Nc1ccc2c(c1)OC[C@@H](C)N(C(=O)NC(C)C)C[C@H](C)[C@H](OC)CN(C)C2=O | / | -2 | 15*
CSc1cccc(NC(=O)CCc2ccccc2)c1 | 12 | / | 11*
Cn1cnnc1SCC(=O)NC(=O)NC1CCCC1 | -5 | 0 | /
COc1cc(C)c2sc3ccccc3c(=O)c2c1NCCN(C)C | -42 | 4 | 7
C[C@@H]1CN([C@H](C)CO)C(=O)c2cc(NS(=O)(=O)c3cn(C)cn3)ccc2O[C@@H](C)CCCCO[C@H]1CN(C)C(=O)Nc1ccc(F)cc1 | / | 1 | -1
C=CCOc1cccc(CNc2ccc3[nH]c(=O)[nH]c3c2)c1 | -1 | 0 | 24*
CCN(CC)c1ccc2c(-c3ccc(S(=O)(=O)O)cc3S(=O)(=O)[O-])c3ccc(=[N+](CC)CC)cc-3oc2c1 | + | -78 | -43
Cc1noc(C)c1S(=O)(=O)Nc1ccc2c(c1)C(=O)N([C@@H](C)CO)C[C@H](C)[C@H](CN(C)Cc1ccc(Cl)c(Cl)c1)O2 | / | 2 | 0
COc1ccc(S(=O)(=O)N(C)C[C@@H]2OCCCC[C@H](C)Oc3ccc(NC(=O)Nc4c(C)noc4C)cc3C(=O)N([C@H](C)CO)C[C@@H]2C)cc1 | / | 3 | -1
COc1ccc(Cc2c(-c3ccc(F)cc3)nc3ccc(C)cn23)c(C)c1 | / | / | 1
C[C@H](CO)N1C[C@H](C)[C@@H](CN(C)S(=O)(=O)c2cn(C)cn2)Oc2ncc(/C=C/c3ccccc3)cc2C1=O | / | 0 | 0
COc1ccc(C2=NS(=O)(=O)N(C)C(C(=O)Nc3ccc(C)cc3)=C2)cc1 | -9 | -1 | 1
O=C(C[C@@H]1CC[C@@H]2[C@H](COC[C@@H](O)CN2Cc2nccs2)O1)NCc1ccc(Cl)cc1 | / | -2 | -1
C[C@@H]1CCCCO[C@H](CN(C)S(=O)(=O)c2cn(C)cn2)[C@@H](C)CN([C@@H](C)CO)C(=O)c2cc(NC(=O)Nc3ccc(C(F)(F)F)cc3)ccc2O1 | / | 4 | /
C[C@@H]1CCCCO[C@@H](CN(C)C(=O)CCCN(C)C)[C@H](C)CN([C@@H](C)CO)C(=O)c2cc(NC(=O)CCC(F)(F)F)ccc2O1 | / | 1 | 0
SMILES | Y pestis TopoI | Mtb BioA inh | TcdB inh
COCC#Cc1ccc([C@@H]2[C@@H](CO)N3C(=O)CN(C(=O)c4ccncc4)C[C@H]23)cc1 | / | / | 0
Cc1cc(C(=O)CSc2nnnn2-c2ccc(O)cc2)c(C)n1Cc1ccc2c(c1)OCO2 | -2 | -1 | /
COc1ccc(Br)cc1CNCCc1ccc2c(c1)OCO2 | 8 | / | 1
CCc1ccc(NC(=O)C(CC)Sc2nc3ccsc3c(=O)n2CCC(=O)O)cc1 (stereo not drawn) | 7 | 0 | 0
O=C(O)C1CCC(CN(Cc2cccc(Br)c2)C(=S)Nc2ccccc2F)CC1 (stereo not drawn) | 9 | 2 | 12*
O=C(Cn1cc(COc2ccc(Cl)c(Cl)c2)nn1)NS(=O)(=O)c1ccccc1OC(F)(F)F | 14 | -1 | 11*
O=C(Cc1ccccc1)N1CC(=O)N2[C@H](CO)[C@@H](c3ccc(-c4cccc(F)c4)cc3)[C@@H]2C1 | / | / | 0
O=C(C[C@@H]1C[C@H]2c3cc(NC(=O)c4ccc5c(c4)OCO5)ccc3O[C@H]2[C@H](CO)O1)NCc1cccc(F)c1 | / | 4 | 18*
Cc1ccc(CN2CCCN(Cc3ccc(C)cc3)S2(=O)=O)cc1 | 5 | 0 | 0
Cc1noc(C)c1NC(=O)N(C)C[C@H]1OCCCC[C@@H](C)Oc2ccc(NS(=O)(=O)c3cccs3)cc2C(=O)N([C@@H](C)CO)C[C@H]1C | / | -2 | 0
CN1c2ccc(-c3cccc(F)c3)cc2[C@@H]2[C@@H](CCN2C(=O)c2ccncc2)[C@@H]1CO | / | 40 | /
COC(=O)[C@H]1[C@H](CO)[C@H]2Cn3c(ccc(-c4ccncc4)c3=O)[C@H]2N1Cc1cccc(F)c1 | / | 6 | 0
CSc1ccc(/C=N/N2CCN(Cc3ccc(Cl)cc3)CC2)cc1 | -9 | 2 | 11*
Cc1cc(Cl)ccc1OC(C)C(=O)Nc1ccccc1N1CCOCC1 (stereo not drawn) | 63* | -1 | /
CN(C)C(=O)[C@@H]1[C@@H](CO)[C@@H]2Cn3c(ccc(-c4cccnc4)c3=O)[C@H]1N2C(=O)NC1CCCC1 | / | 4 | 0
COc1ccc(NC(=O)CN(C)C(=O)c2cccc(NS(=O)(=O)c3ccc(Br)cc3)c2)cc1 | 25 | / | 16*
COCC(=O)N1CC[C@H]2[C@@H]1c1cc(-c3ccc(OC)cc3)ccc1N(C)[C@H]2CO | / | 9 | 14*
Cc1cc(C(=O)CSc2nnnn2-c2ccccc2)c(C)n1-c1ccc2c(c1)OCO2 | 18 | / | 11*
COc1cc(/C=C/C(=O)OCC(=O)NC(=O)NC(C)C)ccc1OCC#N | 1 | 2 | /
COc1ccc(CC(=O)C2C(=O)N(C)c3ccccc32)cc1OC (stereo not drawn) | 6 | / | 11*
Cc1onc(-c2ccccc2Cl)c1C(=O)Nc1cnn(Cc2ccccc2)c1 | 4 | -1 | 13*
OC(CNCc1ccccc1)c1ccccc1 (stereo not drawn) | -4 | 0 | 0
O=C([C@H]1[C@H](CO)[C@H]2Cn3c(cccc3=O)[C@H]2N1Cc1ccccc1Cl)N1CCOCC1 | / | -2 | -1
O=C(Nc1cc(-c2ccccc2)[nH]n1)c1ccccc1F | -3 | -1 | 3
C[C@@H]1CCCCO[C@@H](CN(C)C(=O)CCCN(C)C)[C@@H](C)CN([C@@H](C)CO)C(=O)c2cc(NC(=O)Nc3ccc(C(F)(F)F)cc3)ccc2O1 | / | 2 | /
SMILES | Y pestis TopoI | Mtb BioA inh | TcdB inh
CCNC(=O)C[C@H]1C=C[C@@H](NC(=O)C2CC2)[C@@H](CO)O1 | / | -3 | -1
O=C(CCSCc1ccc(Cl)cc1)NCCC1=CCCCC1 | 65* | / | 0
C[C@@H]1CN([C@@H](C)CO)C(=O)c2cc(NS(=O)(=O)c3ccc(Cl)cc3)ccc2O[C@H]1CN(C)CC1CC1 | / | 1 | 1
C[C@@H]1CN([C@@H](C)CO)C(=O)Cc2cc(NC(=O)Nc3ccccc3)ccc2O[C@H]1CN(C)CC1CCCCC1 | / | 3 | 0
O=C1NC(=O)/C(=C/c2ccc(O)cc2)S1 | 0 | / | 27*
COc1ccc(CN(C)C[C@@H]2OCCCC[C@@H](C)Oc3ccc(NC(=O)Nc4ccc(F)cc4)cc3C(=O)N([C@H](C)CO)C[C@H]2C)cc1 | / | 1 | -2
COc1ccc(-c2nc(CN3CCN(Cc4cccc(F)c4)CC3)c(C)o2)cc1 | 55* | 4 | 1
C[C@@H](NC(=O)C[C@H]1C[C@H]2c3cc(NC(=O)C4CCC4)ccc3O[C@H]2[C@@H](CO)O1)c1ccccc1 | / | -1 | -1
